The record followed here is PubChem BioAssay (NCATS).

Test [1] can be described thus: Cell Viability - SK-N-SH (AID 435; calls by dose curve; note: potency is the fitted concentration of half-maximal effect). The conditions noted are these: SK-N-SH neuroblastoma cell viability qHTS. The essentials:
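CellTiter-Glo ATP luminescence, 20 min RT read; cells pre-plated 5 hr, compound 40 hr at 37 °C, 1500 cells/well, complete medium. Normalized DMSO = 0, 100 uM tamoxifen = 100% inhibition; Hill-fit AC50.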

Test [2] in a line: Cell Viability - H-4-II-E (AID 543).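 Note: cells exposed to compound for 40 hours; nearly all actives have a fitted effect of over 35% in size.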 Note: potency is the fitted concentration of half-maximal effect. The conditions noted are these: H-4-II-E rat hepatoma viability; series mostly up to 92.2 µM. The gist of the method: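 qHTS, rat hepatoma H-4-II-E, 1500 cells/well; 40 hr compound exposure, 37 °C; CellTiter-Glo ATP luminescence after 20 min RT; AC50 by standard Hill fit.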
Test [3] is described as follows: Cell Viability - Mesenchymal (AID 546).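 Note: cells exposed to compound for 40 hours before reading.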 The conditions noted are these: mesenchymal cells viability, qHTS; series mostly up to 91.7 µM. The essentials:
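Human renal mesenchymal cells (glomerulus-derived), 1000 cells/well, 5 hr 37 °C pre-incubation; compound 40 hr, 37 °C; CellTiter-Glo, 20 min RT; luminescence; AC50 via Hill equation.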

The nature of test [4]: Cellular Toxicity (caspase-3) Jurkat (AID 655).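 Note: cells exposed to compound for 16 h at 37 °C before reading.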 Particulars: Jurkat caspase-3 activation, luminescence; caspase-3 activation: at 92.2 µM (top of the series), DMSO = 0%, tamoxifen = 100%. The essentials: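 Luminescent caspase-3/7 readout (aminoluciferin substrate cleavage) in human T-cell leukemia Jurkat cells after 16 hr compound exposure. Concentration-response normalized to DMSO and 100 uM tamoxifen; AC50 by standard Hill equation.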

Test [5] is described as follows: Cell Viability - LYMP2-009 (AID 968).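 Note: 0% = DMSO alone and the full-kill end = tetraoctylammonium bromide at 92 µM; nearly all actives have a fitted effect of over 55% in size.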 Particulars: LYMP2-009 lymphoblastoid cell viability; series mostly up to 92.2 µM.
Test [6] is described as follows: Cell Viability - LYMP2-021 (AID 974).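 Note: compound exposure lasts 24 hours at 37 °C; % is set by controls: 0 for no effect and ±100 for the full control effect; nearly all actives have a fitted effect of over 55% in size.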 Particulars: LYMP2-021 lymphoblastoid cells viability; series mostly up to 92.2 µM. The gist of the method: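 ATP luminescence (CellTiter-Glo, 30 min RT) after 24 h compound exposure at 37 C; 2500 human lymphoblastoid cells/well, 5 h settle beforehand. Cytotoxicity = concentration-dependent ATP drop, AC50 by Hill fit.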
A short description of test [7]: Cell Viability - LYMP2-012 (AID 982).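 Note: cellular ATP by luciferase luminescence where a drop means cytotoxicity; cells exposed to compound for one day before reading; 0% = DMSO only and full loss = 92 µM tetraoctylammonium bromide; nearly all actives have a fitted effect of over 55% in size.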 Particulars: LYMP2-012 lymphoblastoid cell viability qHTS; series mostly up to 92.2 µM.
Test [8] is described as follows: Cell Viability - LYMP2-020 (AID 986).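 Note: plate controls were DMSO only for no effect and tetraoctylammonium bromide at 92 µM for full effect; nearly all actives have a fitted effect of over 55% in size.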 Particulars: series mostly up to 92.2 µM. The essentials:
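qHTS, 2500 cells/well; 5 hr then 24 hr compound exposure, 37 C; CellTiter-Glo luminescence after 30 min RT; ATP decrease taken as cytotoxicity; AC50 via Hill equation; tetraoctylammonium bromide positive control.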

Test [9] concerns the target Glucocorticoid receptor (Homo sapiens) (UniProt P04150). Nature of the test: qHTS assay for small molecule agonists of glucocorticoid receptor signaling (AID 588532; active = well fitted curve in the direction sought with a large enough effect in the signal ratio, with a control signal flat; the % refers to the signal ratio;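 note: 100% = dexamethasone at 0.1 µM and 0% = DMSO only wells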). Particulars: HeLa MMTV-bla, beta-lactamase ratio, agonist, 18 h; hits give high values; percent of dexamethasone control, DMSO zero. The gist of the method: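 MMTV-bla HeLa beta-lactamase reporter cells in 1% charcoal/dextran FBS medium, compounds up to 92 uM for 18 h at 37 C, CCF4 readout; normalized to 0.1 uM dexamethasone (100%), EC50 and efficacy from Hill fits.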

Test [10] has as its target Peroxisome proliferator-activated receptor gamma (Homo sapiens) (UniProt P37231). Put plainly: qHTS assay for small molecule agonists of peroxisome proliferator-activated receptor gamma signaling (AID 588536; active = well fitted curve in the direction sought with a large enough effect in the signal ratio, with a control signal flat, not every such curve was filed as active; the % refers to the signal ratio;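 note: 0% = DMSO basal wells and 100% = rosiglitazone at 2 µM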). The conditions noted are these: HEK293 PPARg-UAS-bla, beta-lactamase ratio, 16 h, percent of rosiglitazone response, DMSO as zero; series mostly up to 76.7 µM. The essentials: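 This is an agonist-mode beta-lactamase reporter assay in HEK293 PPAR-gamma-UAS-bla cells with 1% charcoal/dextran FBS. Compound titrations ran 16 h at 37 C before CCF4 detection. EC50 and efficacy are Hill fits scaled to 2 uM rosiglitazone (100%) and DMSO basal.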

Test [11] concerns the target Vitamin D3 receptor (Homo sapiens) (UniProt P11473). Put plainly: qHTS assay for small molecule antagonists of vitamin D receptor signaling (AID 588541; calls by dose curve;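 note: receptor activated by calcitriol during compound treatment; % is set by controls: 0 for no effect and ±100 for the full control effect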). Particulars: HEK293T VDR-UAS-bla, beta-lactamase ratio, antagonist mode; series mostly up to 76.7 µM. The gist of the method:
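VDR-UAS-bla HEK293T cells in 2% charcoal-stripped FBS were stimulated with 1-alpha,25-dihydroxyvitamin D3 (3 nM final) plus compound for 16 h at 37 C. The beta-lactamase CCF4 readout was normalized to 50 nM agonist and DMSO, and Hill fits gave IC50.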

Test [12] in a line: Cell Viability - Renal Proximal Tubule (AID 545).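 Note: cells exposed to compound for 40 hours; nearly all actives have a fitted effect of over 40% in size.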 The conditions noted are these: renal proximal tubule cells viability; series mostly up to 91.7 µM. The gist of the method:
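Rat kidney proximal tubule cells, freshly isolated; 1000 cells/well, 5 hr settle, compound 40 hr 37 °C. CellTiter-Glo 20 min RT, luminescence read. AC50 by standard Hill fit.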

Test [13] in a line: Cell Viability - LYMP2-001 (AID 921).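 Note: 0% = DMSO only and full inhibition = tetraoctylammonium bromide control wells; nearly all actives have a fitted effect of over 70% in size.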 The conditions noted are these: LYMP2-001 lymphoblastoid cell viability; series mostly up to 92.2 µM. The essentials: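 CellTiter-Glo luminescence (intracellular ATP) after 24 hr compound exposure at 37 C, 2500 lymphoblastoid cells/well in complete medium. AC50 fitted with standard Hill equation; tetraoctylammonium bromide positive control.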

Test [14] is described as follows: Cell Viability - LYMP1-003 - Assay at 40 hr (AID 964). Note: % is set by controls: 0 for no effect and ±100 for the full control effect; nearly all actives have a fitted effect of over 60% in size. Particulars: LYMP1-003 lymphoblastoid viability; series mostly up to 92.2 µM. The essentials:
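LYMP1-003 lymphoblastoid cells, 2500/well; 5 hr preincubation, 40 hr compound exposure, 37 C; CellTiter-Glo 30 min RT; luminescence; Hill-fit AC50. Positive control tetraoctylammonium bromide.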

Test [15] can be described thus: Cell Viability - LYMP2-011 (AID 969).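 Note: cells exposed to compound for 24 hours; 0% = DMSO only and full inhibition = 92 µM tetraoctylammonium bromide; nearly all actives have a fitted effect of over 60% in size.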 Particulars: LYMP2-011 lymphoblastoid cells viability; series mostly up to 92.2 µM. The gist of the method:
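Luminescent ATP read-out (CellTiter-Glo, 30 min RT) after 24 hr compound exposure at 37 C in human lymphoblastoid cells, 2500 cells/well. Decreasing ATP indicates cytotoxicity; AC50 from standard Hill fit.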

A short description of test [16]: Cell Viability - LYMP2-008 (AID 980). Note: % is set by controls: 0 for no effect and ±100 for the full control effect; nearly all actives have a fitted effect of over 60% in size. Particulars: LYMP2-008 lymphoblastoid cell viability, qHTS; series mostly up to 92.2 µM. The essentials:
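Luminescent ATP read-out (CellTiter-Glo, 30 min RT) after 24 hr compound exposure at 37 C of human lymphoblastoid cells in complete medium. Decrease in ATP taken as cytotoxicity; AC50 derived by standard Hill fit of qHTS concentration-response data.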

Test [17] in a line: qHTS assay for small molecule activators of the nuclear factor-kappa B (NF-kB) signaling pathway (AID 651749; active = well fitted activation curve with a large enough effect in the signal ratio; the % refers to the signal ratio; note: % of control where 0% means no effect). Particulars: NF-kB-bla ME-180 cells, beta-lactamase FRET ratio, 16 h; hits give high values. The gist of the method:
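NF-kB-bla ME-180 cells, 2,000/well; 23 nL compound or DMSO pinned; 16 hr, 37C/5% CO2; beta-lactamase FRET read-out.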

Test [18] in a line: qHTS assay for small molecule disruptors of the mitochondrial membrane potential - 5 hr assay (AID 651755; calls by dose curve; note: nearly all actives have a fitted effect of over 40% in size; note: potency is the fitted concentration of half-maximal effect). The conditions noted are these: JC-1-type ratio dye; series mostly up to 92.2 µM. The gist of the method: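 Read-out: ratiometric Mito-MPS fluorescence, green monomer (ex 490/em 535) vs red mitochondrial aggregate (ex 540/em 590). HepG2 cells treated 5 hr at 37C before 30 min dye loading.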

The target of test [19] is Nuclear receptor subfamily 1 group I member 2 (Rattus norvegicus) (UniProt Q9R1A7). Nature of the test: qHTS assay for small molecule activators of the rat pregnane X receptor (rPXR) signaling pathway (AID 651751; call rule not given here; note: 0% is about no effect). The conditions noted are these: rPXR reporter cells, luciferase (One-Glo), 24 h.
Chain of Nuclear receptor subfamily 1 group I member 2 (Rattus norvegicus) (Q9R1A7 whole entry, looked up): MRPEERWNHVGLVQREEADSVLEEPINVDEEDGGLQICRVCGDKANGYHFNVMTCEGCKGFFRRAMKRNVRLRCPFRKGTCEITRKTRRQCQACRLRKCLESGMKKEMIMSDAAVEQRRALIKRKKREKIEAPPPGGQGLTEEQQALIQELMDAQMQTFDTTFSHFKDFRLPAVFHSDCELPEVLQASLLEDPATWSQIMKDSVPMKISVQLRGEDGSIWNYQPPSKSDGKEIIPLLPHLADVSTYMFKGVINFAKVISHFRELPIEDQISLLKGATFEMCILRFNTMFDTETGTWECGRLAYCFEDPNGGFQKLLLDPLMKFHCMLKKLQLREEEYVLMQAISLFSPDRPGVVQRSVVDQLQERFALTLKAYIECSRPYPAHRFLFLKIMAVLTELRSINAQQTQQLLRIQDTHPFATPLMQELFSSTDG
The nature of test [20]: Cell Viability - LYMP2-004 (AID 966).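 Note: plate controls were DMSO only for no effect and tetraoctylammonium bromide control for full effect; nearly all actives have a fitted effect of over 65% in size.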 Particulars: LYMP2-004 lymphoblastoid cell viability, qHTS; series mostly up to 92.2 µM. The gist of the method:
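Luminescent ATP read-out (CellTiter-Glo, 30 min RT) after 24 hr compound exposure at 37 C; 2500 lymphoblastoid cells/well, complete medium. Decrease in ATP = cytotoxicity; AC50 from standard Hill model.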

Each structure is given as a SMILES string. “And” between values parts separate entries of the source, which are not always exact repeats. Identical values can stand only once. A number with no mark means an inactive call. Results filed as inconclusive are left out. The source made the active and inactive calls. Unless noted, calls come from the whole dose curve; as a rule, active = well fitted curve in the direction sought with a large enough effect; inconclusive = small, poorly fitted or top-dose-only effect, or another doubt; inactive = no such curve, though single readings can be large; an effect the other way counts as inactive or inconclusive.

Chain of Glucocorticoid receptor (Homo sapiens) (P04150 whole entry, looked up): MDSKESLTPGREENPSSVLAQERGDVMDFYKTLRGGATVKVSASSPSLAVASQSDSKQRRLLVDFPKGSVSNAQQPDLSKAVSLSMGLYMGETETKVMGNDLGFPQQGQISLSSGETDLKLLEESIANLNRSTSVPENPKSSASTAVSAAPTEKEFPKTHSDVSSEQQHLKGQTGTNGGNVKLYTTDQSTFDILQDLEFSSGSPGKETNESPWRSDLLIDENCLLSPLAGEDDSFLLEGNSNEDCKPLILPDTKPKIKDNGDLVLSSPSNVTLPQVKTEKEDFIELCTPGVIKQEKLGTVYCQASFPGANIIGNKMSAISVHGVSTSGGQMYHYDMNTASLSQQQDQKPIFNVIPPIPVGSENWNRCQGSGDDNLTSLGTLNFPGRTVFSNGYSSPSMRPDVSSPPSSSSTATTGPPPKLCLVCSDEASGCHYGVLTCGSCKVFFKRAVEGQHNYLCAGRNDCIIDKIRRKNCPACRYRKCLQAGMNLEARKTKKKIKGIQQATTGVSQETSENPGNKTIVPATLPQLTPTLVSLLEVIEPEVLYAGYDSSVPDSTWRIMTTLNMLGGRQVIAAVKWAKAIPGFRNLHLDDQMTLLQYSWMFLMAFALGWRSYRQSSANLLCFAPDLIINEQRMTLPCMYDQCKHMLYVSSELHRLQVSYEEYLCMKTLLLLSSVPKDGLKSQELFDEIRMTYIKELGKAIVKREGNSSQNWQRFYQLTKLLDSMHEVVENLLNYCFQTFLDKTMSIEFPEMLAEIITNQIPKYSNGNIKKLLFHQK
Chain of Vitamin D3 receptor (Homo sapiens) (P11473 whole entry, looked up): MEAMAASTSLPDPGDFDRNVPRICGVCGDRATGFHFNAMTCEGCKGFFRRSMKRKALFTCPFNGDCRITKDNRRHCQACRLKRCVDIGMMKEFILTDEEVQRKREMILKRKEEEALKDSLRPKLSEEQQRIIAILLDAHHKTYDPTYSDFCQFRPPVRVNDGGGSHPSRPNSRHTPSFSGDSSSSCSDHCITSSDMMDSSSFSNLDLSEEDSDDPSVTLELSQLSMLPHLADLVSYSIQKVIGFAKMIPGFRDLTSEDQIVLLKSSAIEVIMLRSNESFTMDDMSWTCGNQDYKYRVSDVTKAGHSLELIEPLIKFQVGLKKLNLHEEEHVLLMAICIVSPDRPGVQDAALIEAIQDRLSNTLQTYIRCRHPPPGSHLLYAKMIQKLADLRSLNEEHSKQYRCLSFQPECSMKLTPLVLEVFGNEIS
Chain of Peroxisome proliferator-activated receptor gamma (Homo sapiens) (P37231 whole entry, looked up): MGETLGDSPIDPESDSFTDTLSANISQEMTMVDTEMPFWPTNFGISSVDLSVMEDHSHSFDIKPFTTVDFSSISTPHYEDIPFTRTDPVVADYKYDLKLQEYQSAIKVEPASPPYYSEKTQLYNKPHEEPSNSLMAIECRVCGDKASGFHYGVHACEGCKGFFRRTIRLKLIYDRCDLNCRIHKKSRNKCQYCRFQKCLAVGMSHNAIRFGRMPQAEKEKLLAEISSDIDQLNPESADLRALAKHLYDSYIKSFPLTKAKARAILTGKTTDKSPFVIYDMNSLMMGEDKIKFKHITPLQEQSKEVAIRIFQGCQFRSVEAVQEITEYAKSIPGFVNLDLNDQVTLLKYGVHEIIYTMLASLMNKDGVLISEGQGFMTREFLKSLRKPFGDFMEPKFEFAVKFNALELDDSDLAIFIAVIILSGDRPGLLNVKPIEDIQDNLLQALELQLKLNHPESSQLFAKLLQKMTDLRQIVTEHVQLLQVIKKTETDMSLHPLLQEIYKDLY

On to `COC(=O)Nc1nc2ccccc2[nH]1`, for which the Potency in test [1] was above 92 µM; in test [2], 3.98 µM (active). For the same compound, the Potency entry in test [3], in [5], in [6], in test [7] and in [8] was “inactive” each time. Moreover, the caspase-3 activation in [4] is 10.9%. For the same compound, the activation in [9] is -11.7%. Moreover, the outcome in [10] and in test [11] was inactive.

Turning to `C=CCO`, the Potency in test [1] was above 92 µM. Besides, in test [12], the outcome was inactive. In [4], the caspase-3 activation is 2.82%. Also, the Potency result in test [13], in test [14], in test [5], in test [15], in test [6] and in test [16] was “inactive” throughout. Further, the Potency result in test [7], in [8] and in [18] was “inactive” throughout. Also, the activation in test [9] is 3.6%; in [17], 0.305%. The max response in test [19] is -2.14%.

Take `ClCCCCl`: the Potency in test [1] was above 92 µM. In addition, the Potency result in test [2], in test [3], in test [14], in test [5], in test [15] and in test [6] was “inactive” in each case. In addition, the Potency result in test [16], in test [7], in [8] and in test [18] was “inactive” each time. The call in test [12], in test [10] and in [11] was inactive. Besides, the caspase-3 activation in test [4] is 2.19%. The activation is -8% in [9] and 0.207% in test [17]. For the same compound, in test [19], the max response is -3.7%.

Regarding `Nc1cc(Cl)ccc1O`, the Potency is above 92 µM in test [1] and 33.5 µM (active) in [18]. The Potency entry in test [2], in test [3], in test [13], in [20], in test [15] and in [6] was “inactive” each time. Further, the Potency result in [16] and in test [8] was “inactive” throughout. For the same compound, the compound was called inactive in test [12] and in [10]. Besides, the caspase-3 activation in test [4] was 15.3%. Besides, the values for the activation in [9] and in [17] were 3.82% and -0.288%, respectively.

Take `Oc1cccc(Cl)c1`: the Potency in test [1] was above 92 µM. Besides, the Potency entry in test [2], in test [14], in test [20], in test [5], in test [15] and in test [6] was “inactive” each time. Moreover, the Potency entry in test [16], in test [8] and in test [18] was “inactive” in each case. The result in [12], in [10] and in test [11] was inactive. In test [4], the caspase-3 activation was 0.0873%. Moreover, the values for the activation in [9] and in test [17] were -11.4% and -0.548%, respectively. Besides, the max response in test [19] is 1.59%.

For the compound `CC(C)(C)OOC(=O)c1ccccc1`, the Potency in [1] is above 92 µM. Also, the Potency entry in test [2], in test [3], in test [14], in test [5], in [15] and in test [6] was “inactive” in each case. The Potency entry in [16], in [7], in test [8] and in test [18] was “inactive” each time. Further, the compound was called inactive in [12], in test [10] and in test [11]. In addition, the caspase-3 activation in test [4] was 6.04%. Further, the activation was 1.21% and -1.74% in [9]; 0.502% and 3.48% in test [17]. The max response in test [19] is 2.87% and -0.927%.

As to `O=[N+]([O-])c1ccc(O)c([N+](=O)[O-])c1`, the Potency result in [3], in [13], in [20], in test [5], in [16] and in test [7] was “inactive” throughout. Further, the Potency entry in test [8] was “inactive”. In addition, in test [4], the caspase-3 activation is -6.84%. Besides, in test [10], the result was inactive. Further, the activation in test [17] was 3.32%. Further, the Potency in test [18] was 37.6 µM (active).
